Test results from PubChem BioAssay.
The source made the active and inactive calls.

Tests used:
[1] = optical density shifts of acrAB sulA E. coli – strain DRC41, OD650, 48 h, E. coli filamentation inducer project, primary screen (AID 1152); settings: higher = more signal, called active from +8 up or from −8 down;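 note: E. coli MC1000 strain DRC41 lacking acrAB efflux pump and sulA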
[2] = probe aLefty1 binding on compound microarray – biochemical, small-molecule microarray, 635/667 nm fluorescence, primary screen (AID 1153); settings: higher = more signal;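 note: score merges spot fluorescence with signal-to-noise ratio from the scanned slide images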
[3] = plasmodial surface anion channel blockers, osmotic lysis – cell-based, P. falciparum Indochina, OD700, 1 h, primary screen (AID 1154); settings: P. falciparum Indochina infected RBC osmotic lysis, higher = more signal, called active from +8 up or from −8 down
[4] = plasmodial surface anion channel blockers, osmotic lysis – cell-based, P. falciparum Indochina, OD700, 2 h, primary screen (AID 1155);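 note: lysis reports solute entry through the parasite surface anion channel PSAC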; settings: P. falciparum Indochina infected erythrocytes, higher = more signal, called active from +8 up or from −8 down
[5] = changes in parasitized red cell lysis, either direction – P. falciparum Indochina, OD700, 3 h, PSAC antagonist project, primary screen (AID 1156); settings: P. falciparum-infected erythrocytes, osmotic lysis, higher = more signal, called active from +8 up or from −8 down
[6] = plasmodial surface anion channel blockers, osmotic lysis – cell-based, P. falciparum Indochina, OD700, 18 h, primary screen (AID 1157); settings: P. falciparum Indochina infected erythrocytes, osmotic lysis OD700, 18 h; higher = more signal, called active from +8 up or from −8 down
[7] = S6 kinase pathway phospho-S6 level changes – cell-based, A549, cytoblot, luminescence, serum-stimulated, primary screen (AID 1158); settings: 5 h, higher = more signal;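 note: serum-stimulated A549 lung adenocarcinoma cells; signal is phosphorylated S6 detected by cytoblot immunostaining with HRP secondary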
[8] = biological target: NADPH oxidase 2 (Homo sapiens) (UniProt P04839); assay: compounds shifting NOX2 Amplex Red fluorescence – cell-based, HEK293-NOX2, PMA-stimulated, NOX inhibitor project, primary screen (AID 1159); settings: 45 min, higher = more signal, called active from +8 up or from −8 down; note: test concentration not given here
[9] = biological target: NADPH oxidase 4 (Homo sapiens) (UniProt Q9NPH5); assay: compounds shifting NOX4 Amplex Red fluorescence – cell-based, HEK293-NOX4, tetracycline-induced, NOX inhibitor project, primary screen (AID 1160); settings: HEK293-NOX4, Amplex Red H2O2 fluorescence, 45 min; higher = more signal, called active from +8 up or from −8 down
[10] = biological target: NADPH oxidase 5 (Homo sapiens) (UniProt Q96PH1); assay: compounds shifting NOX5 Amplex Red fluorescence – cell-based, HEK293-NOX5, NOX inhibitor project, primary screen (AID 1161); settings: HEK293-NOX5, ionomycin, 45 min, higher = more signal
[11] = compound effects on lung adenocarcinoma cell viability – A549, calcein-AM fluorescence, 48 h, basal, profiling panel (AID 1162); settings: higher = more signal; note: test concentration not given here
[12] = compound effects on differentiated 3T3-L1 adipocyte viability – cell-based, 3T3-L1 adipocytes, calcein-AM fluorescence, 48 h, basal, profiling panel (AID 1163); settings: 3T3-L1 adipocytes viability, higher = more signal; note: test concentration not given here
[13] = compound effects on hepatocellular carcinoma cell viability – HepG2, calcein-AM fluorescence, 48 h, basal, profiling panel (AID 1164); settings: higher = more signal; note: test concentration not given here
[14] = compound effects on multiple myeloma cell viability – MM1S, calcein-AM fluorescence, 48 h, basal, profiling panel (AID 1165); settings: higher = more signal;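 note: viability of MM1S multiple myeloma cells under basal unstimulated conditions; test concentration not given here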
[15] = calcein-AM signal in unstimulated myeloma cells – cell-based, calcein-AM fluorescence, 48 h, PK04 Diversity Set, profiling panel (AID 1166); settings: RPMI8226 myeloma viability, higher = more signal;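 note: cells grown under basal conditions without added stimulus; test concentration not given here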
[16] = JC-1 mitochondrial signal, unstimulated HepG2 cells – cell-based, JC-1 fluorescence, 24 h, 100 nL compound, profiling panel (AID 1167); settings: HepG2 mitochondrial potential, higher = more signal; note: test concentration not given here
[17] = JC-1 mitochondrial signal, unstimulated adipocytes – cell-based, JC-1 fluorescence, 3T3-L1 adipocytes, 24 h, 100 nL compound, profiling panel (AID 1168); settings: JC-1 mitochondrial fluorescence, higher = more signal, called active from +8 up or from −8 down; note: test concentration not given here
[18] = JC-1 mitochondrial signal, unstimulated myeloma cells – cell-based, JC-1 fluorescence, RPMI8226, 24 h, 100 nL compound, profiling panel (AID 1169); settings: JC-1 mitochondrial potential fluorescence, higher = more signal; note: test concentration not given here
[19] = JC-1 mitochondrial signal, unstimulated MM1S myeloma – cell-based, JC-1 fluorescence, 24 h, 100 nL compound, profiling panel (AID 1170); settings: MM1S mitochondrial potential, higher = more signal; note: test concentration not given here
[20] = resazurin metabolic signal in A549 cells – cell-based, resazurin fluorescence, 24 h, PK04 Diversity Set, profiling panel (AID 1171); settings: A549 viability, higher = more signal, called active from +8 up or from −8 down; note: test concentration not given here

NADPH oxidase 4 (Homo sapiens), sequence (Q9NPH5 whole entry, looked up): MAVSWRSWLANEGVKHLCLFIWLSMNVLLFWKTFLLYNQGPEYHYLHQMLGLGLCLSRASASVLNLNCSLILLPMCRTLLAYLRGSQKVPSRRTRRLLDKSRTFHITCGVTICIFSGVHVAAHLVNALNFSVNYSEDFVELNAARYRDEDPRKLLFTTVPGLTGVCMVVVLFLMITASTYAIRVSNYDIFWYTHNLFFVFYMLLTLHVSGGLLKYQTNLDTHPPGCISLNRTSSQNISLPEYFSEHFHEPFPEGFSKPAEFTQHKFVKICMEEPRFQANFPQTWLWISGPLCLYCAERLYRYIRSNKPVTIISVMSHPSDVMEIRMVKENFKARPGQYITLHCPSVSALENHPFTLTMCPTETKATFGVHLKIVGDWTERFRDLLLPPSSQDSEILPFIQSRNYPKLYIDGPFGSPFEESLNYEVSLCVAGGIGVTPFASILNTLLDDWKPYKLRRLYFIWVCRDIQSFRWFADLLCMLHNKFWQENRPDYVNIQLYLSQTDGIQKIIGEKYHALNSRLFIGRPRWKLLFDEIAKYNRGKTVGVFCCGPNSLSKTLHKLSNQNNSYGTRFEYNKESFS
NADPH oxidase 2 (Homo sapiens), sequence (P04839 whole entry, looked up): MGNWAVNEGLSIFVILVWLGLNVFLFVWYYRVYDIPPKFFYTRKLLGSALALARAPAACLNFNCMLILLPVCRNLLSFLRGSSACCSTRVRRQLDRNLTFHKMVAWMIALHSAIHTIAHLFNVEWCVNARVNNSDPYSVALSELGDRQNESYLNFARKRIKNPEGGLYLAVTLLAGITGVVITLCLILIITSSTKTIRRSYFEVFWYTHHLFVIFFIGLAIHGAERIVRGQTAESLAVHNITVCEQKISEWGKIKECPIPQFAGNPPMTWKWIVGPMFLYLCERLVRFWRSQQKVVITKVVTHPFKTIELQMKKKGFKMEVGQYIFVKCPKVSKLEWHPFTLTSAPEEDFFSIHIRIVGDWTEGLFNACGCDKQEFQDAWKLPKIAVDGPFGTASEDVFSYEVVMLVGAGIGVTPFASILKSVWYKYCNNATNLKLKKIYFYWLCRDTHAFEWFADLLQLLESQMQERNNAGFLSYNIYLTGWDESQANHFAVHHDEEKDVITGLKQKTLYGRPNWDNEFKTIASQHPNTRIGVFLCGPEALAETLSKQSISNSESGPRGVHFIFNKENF
NADPH oxidase 5 (Homo sapiens), sequence (Q96PH1 whole entry, looked up): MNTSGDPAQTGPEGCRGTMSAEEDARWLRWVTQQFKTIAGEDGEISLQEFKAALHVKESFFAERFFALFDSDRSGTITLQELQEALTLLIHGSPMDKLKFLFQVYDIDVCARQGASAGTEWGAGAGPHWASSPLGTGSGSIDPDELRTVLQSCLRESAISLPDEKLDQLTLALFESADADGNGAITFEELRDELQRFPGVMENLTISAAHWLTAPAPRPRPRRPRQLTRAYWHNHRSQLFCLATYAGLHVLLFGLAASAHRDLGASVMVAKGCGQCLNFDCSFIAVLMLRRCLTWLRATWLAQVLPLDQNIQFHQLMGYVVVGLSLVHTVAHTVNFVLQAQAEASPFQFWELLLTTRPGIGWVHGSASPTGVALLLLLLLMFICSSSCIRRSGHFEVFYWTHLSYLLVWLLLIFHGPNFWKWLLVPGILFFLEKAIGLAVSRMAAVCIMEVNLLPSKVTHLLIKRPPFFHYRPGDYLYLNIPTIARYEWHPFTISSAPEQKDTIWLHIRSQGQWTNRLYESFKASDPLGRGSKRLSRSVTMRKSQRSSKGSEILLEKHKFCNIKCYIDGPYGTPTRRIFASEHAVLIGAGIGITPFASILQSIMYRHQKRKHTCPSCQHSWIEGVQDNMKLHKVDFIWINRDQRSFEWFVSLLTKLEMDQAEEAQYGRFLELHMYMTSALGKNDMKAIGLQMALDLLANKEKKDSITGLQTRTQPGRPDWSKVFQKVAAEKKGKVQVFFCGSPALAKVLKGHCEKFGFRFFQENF

C=CC[C@H](OC(=O)Nc1ccc(OC)cc1)c1ccc(O)c2ccccc12
z-score [1]: -0.326 (inactive)
composite z-score [2]: 0.122
z-score [3]: 5.07 (inactive)
z-score [4]: 0.919 (inactive)
z-score [5]: -0.0585 (inactive)
z-score [6]: 0.328 (inactive)
z-score [7]: -0.93
z-score [8]: -6.04 (inactive)
z-score [9]: -1.58 (inactive)
z-score [10]: -0.343
z-score [11]: -1.39
z-score [12]: -1.07
z-score [13]: -3.1
z-score [14]: -2.8
z-score [15]: -4.26
z-score [16]: -2.68
z-score [17]: -1.05 (inactive)
z-score [18]: -1.02
z-score [19]: -2.15
z-score [20]: -0.745 (inactive)

CC=CC(O)C1C=CC2C(=O)N(c3ccccc3)C(=O)C2N1Nc1ccccc1 (stereo not given)
z-score [1]: 0.509 (inactive)
composite z-score [2]: 0.135
z-score [3]: 5.52 (inactive)
z-score [4]: 1.17 (inactive)
z-score [5]: 0.419 (inactive)
z-score [6]: 1.17 (inactive)
z-score [7]: -0.959
z-score [8]: 0.209 (inactive)
z-score [9]: -4.28 (inactive)
z-score [10]: -2.42
z-score [11]: 1.04
z-score [12]: -0.511
z-score [13]: 1.05
z-score [14]: 0.214
z-score [15]: -0.279
z-score [16]: -0.222
z-score [17]: 0.243 (inactive)
z-score [18]: -0.866
z-score [19]: -0.749
z-score [20]: 0.0599 (inactive)

C[n+]1ccc(CCCO)cc1
z-score [1]: -0.885 (inactive)
composite z-score [2]: 0.33
z-score [3]: 0.599 (inactive)
z-score [4]: -0.0234 (inactive)
z-score [5]: 1.87 (inactive)
z-score [6]: 0.131 (inactive)
z-score [7]: -0.283
z-score [8]: 0.176 (inactive)
z-score [9]: -0.435 (inactive)
z-score [10]: -1.72
z-score [11]: -0.566
z-score [12]: 0.927
z-score [13]: -0.96
z-score [14]: 0.375
z-score [15]: -1.77
z-score [16]: -0.0921
z-score [17]: -0.321 (inactive)
z-score [18]: -0.502
z-score [19]: 0.0343
z-score [20]: -1.15 (inactive)

[N-]=[N+]=Nc1ccccc1C[C@@]1(C(=O)O)N=C(c2ccc(OCCCO)cc2)O[C@@H]1c1ccccc1
z-score [1]: -0.265 (inactive)
composite z-score [2]: 0.273
z-score [3]: 17.7 (active)
z-score [4]: 1.37 (inactive)
z-score [5]: -1.14 (inactive)
z-score [6]: 0.245 (inactive)
z-score [7]: -0.405
z-score [8]: -0.135 (inactive)
z-score [9]: 1.27 (inactive)
z-score [10]: 1.24
z-score [11]: -0.0649
z-score [12]: -0.532
z-score [13]: -0.222
z-score [14]: -1.78
z-score [15]: -1.26
z-score [16]: -1.65
z-score [17]: -0.0754 (inactive)
z-score [18]: 0.00697
z-score [19]: -0.187
z-score [20]: 0.293 (inactive)

COc1ccc(CCNC(=O)[C@@]2(Sc3ccc(C)cc3)CC(=O)N(Cc3cc(C(F)(F)F)cc(C(F)(F)F)c3)[C@@H]2c2ccc(CO)cc2I)cc1
z-score [1]: 0.0818 (inactive)
composite z-score [2]: 0.0509
z-score [3]: 10.5 (active)
z-score [4]: 1.25 (inactive)
z-score [5]: -0.459 (inactive)
z-score [6]: 0.132 (inactive)
z-score [7]: 0.179
z-score [8]: 1.15 (inactive)
z-score [9]: -1.07 (inactive)
z-score [10]: 0.562
z-score [11]: 0.154
z-score [12]: -0.208
z-score [13]: 0.0649
z-score [14]: -1.46
z-score [15]: -1.96
z-score [16]: -1.08
z-score [17]: -0.208 (inactive)
z-score [18]: -0.165
z-score [19]: -2.1
z-score [20]: 0.469 (inactive)

O=c1cccc(-c2ccc(C(F)(F)F)cc2)o1
z-score [1]: -1.06 (inactive)
composite z-score [2]: -0.103
z-score [3]: 20.1 (active)
z-score [4]: 3.36 (inactive)
z-score [5]: -1.13 (inactive)
z-score [6]: 1.1 (inactive)
z-score [7]: -0.564
z-score [8]: 0.584 (inactive)
z-score [9]: -2.27 (inactive)
z-score [10]: -0.246
z-score [11]: -1.24
z-score [12]: -0.843
z-score [13]: -0.701
z-score [14]: 0.506
z-score [15]: -1.02
z-score [16]: -0.487
z-score [17]: 1.75 (inactive)
z-score [18]: 0.942
z-score [19]: -0.507
z-score [20]: 0.374 (inactive)

COCCOC(=O)N1C(=O)[C@@]2(c3ccccc31)[C@H](C(=O)N1CCN(c3ncccn3)CC1)[C@H]1C(=O)O[C@H](c3ccccc3)[C@H](c3ccccc3)N1[C@@H]2c1ccc(OCCO)cc1
z-score [1]: 1.18 (inactive)
composite z-score [2]: -0.244
z-score [3]: 16.4 (active)
z-score [4]: 3.96 (inactive)
z-score [5]: 0.779 (inactive)
z-score [6]: 1.24 (inactive)
z-score [7]: 0.242
z-score [8]: 0.351 (inactive)
z-score [9]: 0.798 (inactive)
z-score [10]: 0.55
z-score [11]: 1.16
z-score [12]: -0.069
z-score [13]: 1.39
z-score [14]: -0.198
z-score [15]: -0.156
z-score [16]: 1.38
z-score [17]: 0.865 (inactive)
z-score [18]: -0.459
z-score [19]: -1.27
z-score [20]: 0.218 (inactive)

C=C(/C=C/CNS(=O)(=O)c1ccc(C)cc1)[C@H](O)[C@H]1CCCN1S(=O)(=O)c1ccccc1[N+](=O)[O-]
z-score [1]: 0.611 (inactive)
composite z-score [2]: -0.185
z-score [3]: 11.5 (active)
z-score [4]: 1.43 (inactive)
z-score [5]: 0.643 (inactive)
z-score [6]: 0.647 (inactive)
z-score [7]: 0.229
z-score [8]: -0.358 (inactive)
z-score [9]: -1.6 (inactive)
z-score [10]: -1.6
z-score [11]: 0.623
z-score [12]: 0.581
z-score [13]: -0.291
z-score [14]: -1.28
z-score [15]: -0.264
z-score [16]: -1.79
z-score [17]: -0.221 (inactive)
z-score [18]: -0.525
z-score [19]: -0.0633
z-score [20]: 0.594 (inactive)

C=CCOC(=O)[C@@H]1[C@H]2C(=O)O[C@H](c3ccccc3)[C@H](c3ccccc3)N2[C@H](c2ccc(OCCOC(=O)[C@H]3C[C@H]4C(=O)N[C@@H](CCCCN(C)C)C(=O)N4[C@H]3c3cccc(OCCO)c3)cc2)[C@@]12C(=O)Nc1ccc(I)cc12
z-score [1]: -0.142 (inactive)
composite z-score [2]: 0.0665
z-score [3]: 1.19 (inactive)
z-score [4]: 1.16 (inactive)
z-score [5]: -1.08 (inactive)
z-score [6]: 0.865 (inactive)
z-score [7]: -0.714
z-score [8]: 1.53 (inactive)
z-score [9]: 1.18 (inactive)
z-score [10]: 1.29
z-score [11]: 0.0169
z-score [12]: -0.859
z-score [13]: -0.102
z-score [14]: -0.671
z-score [15]: -0.654
z-score [16]: -0.89
z-score [17]: 1.12 (inactive)
z-score [18]: -0.374
z-score [19]: -1.19
z-score [20]: -0.299 (inactive)
